Reference: PubChem BioAssay AID2216 (Broad Institute, 2009)
Screen size: about 300,000 compounds; about 3,300 (1.1%) were called active. About 6% were inconclusive and are not listed. The entries come from a sample that favours actives as a whole. Values without a mark were called inactive.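 How the source made its calls: active means more than half of the replicate wells show a fall in the fluorescence ratio signal beyond about 16% (limit read from the data, passing the limit was not always enough); inconclusive means exactly half of the replicate wells pass the set limit; inactive means fewer than half of replicates pass the limit.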

Each compound was assayed on Ran GTPase (GTP-bound) - importin-beta complex (assay: inhibitors of RanGTP-importin-beta interaction, primary screen, biochemical, FRET, CFP-Ran, YFP-importin-beta, homogeneous (AID 2216;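 further: 0% = DMSO wells and 100% = Ran loaded with GDP instead of GTP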)). Conditions: cell-free CFP-Ran/YFP-importin-beta FRET ratio; active compounds read high; concentration not given here.

Q: For `CCOc1cc2ccccc2cc1C(=O)Nc1ccccn1`, which inhibition is on record?
A: 3.29%

Q: How did the inhibition turn out when `Cc1cccc2cc(C#N)c(N3CCCC3)nc12` was run?
A: 39.6% (active)

Q: For `COc1ccccc1OCC(=O)Nc1ccccc1C(=O)NC1CC1`, which inhibition is on record?
A: -1.85%

Q: How did the inhibition turn out when `CCOC(=O)c1cc2c(=O)n3ccccc3nc2n(CC(C)C)c1=NC(=O)c1c(-c2c(F)cccc2Cl)noc1C` was run?
A: 94.5% (active)

Q: Which inhibition does the source give for `O=C(Nc1ccc(C(=O)N2CCOCC2)cc1)Nc1cccc(C(F)(F)F)c1` here?
A: -2.36%

Q: With `COc1ccc(NC(=O)CN(C)C(=O)c2cc(-c3ccc(C)o3)nc3ccccc23)cc1` as the compound, how does the inhibition read?
A: 3.47%

Q: With `O=C(Nc1ccc(N2CCCCC2)cc1)c1cc(S(=O)(=O)N2CCOCC2)ccc1F` as the compound, how does the inhibition read?
A: -0.386%

Q: With `O=C(O)c1ccccc1CSc1nc2ccccc2s1` as the compound, how does the inhibition read?
A: -3.5%

Q: With `Brc1cnc2ccccc2c1N1CCCCC1` as the compound, how does the inhibition read?
A: -1.98%

Q: With `CCn1c(=N)c(S(=O)(=O)c2ccc(F)cc2)cc2c(=O)n3ccccc3nc21` as the compound, how does the inhibition read?
A: 152% (active)

Q: With `CCCCn1c(N)c(N(CC(C)C)C(=O)CN(C)S(=O)(=O)c2ccc(F)cc2)c(=O)[nH]c1=O` as the compound, how does the inhibition read?
A: 6.85%

Q: How did the inhibition turn out when `Cc1ccc(-c2csc(NCCc3nc4cc(Cl)c(Cl)cc4n3CCOCCO)n2)cc1` was run?
A: 3.23%

Q: How did the inhibition turn out when `NC1=NC(c2ccc([N+](=O)[O-])cc2)N(c2ccc(F)cc2)C(N)=N1` (stereo not drawn) was run?
A: 1.29%

Q: Which inhibition does the source give for `Cc1cc(NC(=O)CCS(=O)(=O)c2ccc(F)cc2)no1` here?
A: -2.56%

Q: `COc1ccc(-n2nnnc2CNC(=O)c2ccc3ccccc3c2)cc1` was tested. Which inhibition did it give?
A: 3.81%

Q: Which inhibition does the source give for `COc1ccc(C2CC(c3cccs3)=NN2C(=O)CSc2nncs2)cc1OC` (stereo not drawn) here?
A: -2.68%

Q: How did the inhibition turn out when `CCN(CC(=O)Nc1ccc(S(=O)(=O)N2CCCC2)cc1)CC(=O)Nc1cccc(OC)c1` was run?
A: 4.35%

Q: How did the inhibition turn out when `O=C(NNc1c2ccccc2nc2ccccc12)c1cc2ccccc2cc1O` was run?
A: 46.1% (active)

Q: How did the inhibition turn out when `CCN1CCN(C(=O)N(Cc2ccc(Cl)cc2)S(=O)(=O)c2ccc(C)cc2)CC1` was run?
A: 9.84%

Q: For `COc1ccc(C2CC(c3cccs3)=NN2c2ccc(F)cc2)cc1OC` (stereo not drawn), which inhibition is on record?
A: 53.2% (active)

Q: With `O=C(NCc1ccncc1)c1ccc(NS(=O)(=O)c2cccc([N+](=O)[O-])c2)cc1` as the compound, how does the inhibition read?
A: 3.31%

Q: For `N=c1oc2ccccc2cc1C(=O)N/N=C/c1ccccc1`, which inhibition is on record?
A: 3.47%

Q: With `CC1(C)CC(=O)C=C(Nc2ccccc2)C1` as the compound, how does the inhibition read?
A: 11.7%

Q: `CCOC(=O)c1c(NC(=S)Nc2ccccc2)sc2c1CCN(C)C2` was tested. Which inhibition did it give?
A: 70% (active)

Q: For `Cc1ccc(-n2nc3cc(Cl)c(NC(=O)c4ccco4)cc3n2)cc1`, which inhibition is on record?
A: -2.85%

Q: How did the inhibition turn out when `CC1CN(c2cc(=O)n(Cc3ccc(F)cc3)c(=O)[nH]2)CC(C)O1` (stereo not drawn) was run?
A: 8.41%

Q: Which inhibition does the source give for `COCCCn1c(SCC(=O)Nc2oc(C)c3c(C)n[nH]c(=O)c23)nc2sc3c(c2c1=O)CCC3` here?
A: -0.217%

Q: `Cc1c(C(=O)Nc2cccc(Cl)c2)cn2c(nc3ccccc32)c1C#N` was tested. Which inhibition did it give?
A: 10.5%

Q: How did the inhibition turn out when `COc1ccc(C2CC(c3cccs3)=NN2c2ccccc2)cc1` (stereo not drawn) was run?
A: 2.04%

Q: `CC(OC(=O)CNC(=O)c1ccc(Cl)c([N+](=O)[O-])c1)C(=O)NCc1ccco1` (stereo not drawn) was tested. Which inhibition did it give?
A: 5.87%

Q: Which inhibition does the source give for `CCN(CC)c1nc(-c2ccccc2)cc(C(F)(F)F)c1C#N` here?
A: 25.9% (active)

Q: Which inhibition does the source give for `Cc1cc(=O)oc2cc(NC(=O)C(C)Oc3ccccc3)ccc12` (stereo not drawn) here?
A: 3.05%

Q: How did the inhibition turn out when `O=C1CC2(CCCC2)Oc2ccc(Cl)cc21` was run?
A: -0.936%

Q: For `COc1ccc(C(=O)C[n+]2ccc(C)cc2)cc1`, which inhibition is on record?
A: 6.13%

Q: For `COc1ccc(-c2cc(C(=O)N(C)CC(=O)Nc3ccccc3Cl)c3ccccc3n2)cc1OC`, which inhibition is on record?
A: 0.526%

Q: For `Cc1ccc(C2=C/C(=C\c3cccnc3)C(=O)O2)cc1`, which inhibition is on record?
A: 8.88%

Q: For `CCCc1cc(=O)oc2c(C)c(O)c(CN3CCCCC3)cc12`, which inhibition is on record?
A: 58.6% (active)

Q: How did the inhibition turn out when `CC(=O)Nc1ccc(NC(=O)CS(=O)(=O)c2cn(CC(=O)N3CCCCC3)c3ccccc23)cc1` was run?
A: -0.901%

Q: `O=C(NC1CC1)C1=C[C@H](c2coc3ccccc3c2=O)C[C@H](OCCCCO)O1` was tested. Which inhibition did it give?
A: 8.31%

Q: With `COc1ccccc1NC(=O)Nc1nc(CC(=O)Nc2ccccc2F)cs1` as the compound, how does the inhibition read?
A: 1.51%

Q: How did the inhibition turn out when `COc1ccc(C(C#N)(CC(=O)O)c2cnccn2)cc1OC` (stereo not drawn) was run?
A: 5.73%

Q: For `COc1cc2c(cc1OC)CN(CC(=O)Nc1ccc(F)cc1)CC2`, which inhibition is on record?
A: 16.9% (active)

Q: With `CCC1Nc2ncnc(N3CCN(c4ccccc4)CC3)c2N(Cc2ccc(Cl)cc2)C1=O` (stereo not drawn) as the compound, how does the inhibition read?
A: 3.14%

Q: `COC(=O)CSc1nc2ccccc2c(=O)n1Cc1ccccc1` was tested. Which inhibition did it give?
A: 5.12%

Q: With `CC(C)c1cc(NCc2ccccn2)n2c(nc3ccccc32)c1C#N` as the compound, how does the inhibition read?
A: 51% (active)

Q: With `COc1cc(SC)ccc1C(=O)Nc1nc(C)cs1` as the compound, how does the inhibition read?
A: 18.1% (active)

Q: How did the inhibition turn out when `CCCc1cc(=O)oc2c(C)c(OCC(=O)NCc3ccccn3)ccc12` was run?
A: 0.0468%

Q: With `Cc1ccc(S(=O)(=O)CC(=O)Nc2sc(C)c(C)c2C(N)=O)cc1` as the compound, how does the inhibition read?
A: 1.11%

Q: How did the inhibition turn out when `Cc1cccn2c(=O)c(/C=C(\C#N)C(N)=O)c(N3CCCCCC3)nc12` was run?
A: -1.31%

Q: For `CCOc1ccccc1C1C(C(=O)OC)=CN(C)C=C1C(=O)OC`, which inhibition is on record?
A: 118% (active)

Q: `CCOC(=O)C1(Cc2ccccc2C)CCCN(C(=O)c2ccc(COC)o2)C1` (stereo not drawn) was tested. Which inhibition did it give?
A: -3.09%

Q: `CCOC(=O)N1CCN(Cc2nnc(-c3ccccc3Cl)o2)CC1` was tested. Which inhibition did it give?
A: -2.66%

Q: `CC(=O)N/C(=C\c1ccccc1)C(=O)OC(C)C(=O)N(C)c1ccccc1` (stereo not drawn) was tested. Which inhibition did it give?
A: 1.82%

Q: Which inhibition does the source give for `Clc1cccc(Cl)c1OCCOCCNCc1ccccc1` here?
A: 0.589%

Q: With `Cc1ccc(CCNC(=O)c2ccc3nc4ccccc4c(=O)n3c2)cc1` as the compound, how does the inhibition read?
A: 8.55%

Q: Which inhibition does the source give for `CC(C)Oc1ccc(S(=O)(=O)N2CCOCC2)cc1NC(=O)C1CSC2(C)CCC(=O)N12` (stereo not drawn) here?
A: -2.87%

Q: `C/C(=N\N)c1c(-c2ccccc2)c2cc(Br)ccc2[nH]c1=O` was tested. Which inhibition did it give?
A: 21.4% (active)

Q: `COc1cccc(N2CC(NC(=O)c3ccc4ccccc4c3)CC2=O)c1` (stereo not drawn) was tested. Which inhibition did it give?
A: -1.06%

Q: With `COc1ccc(NC(=O)CSc2nnc(Cc3ccccc3)c(=O)n2N)cc1` as the compound, how does the inhibition read?
A: -2%

Q: How did the inhibition turn out when `Cc1ccc(OCCNC(=O)CNC(=O)c2ccc(C)c(C)c2)cc1` was run?
A: 4.18%

Q: How did the inhibition turn out when `Cc1ccc(NC(=O)CN2CCc3ccccc3C2)cc1C` was run?
A: 6.66%

Q: How did the inhibition turn out when `CCOC(=O)c1cccc(NC(=O)c2ccc(F)cc2F)c1` was run?
A: -2.82%

Q: How did the inhibition turn out when `Cn1nccc1CNC(=O)c1ccnn1C` was run?
A: -4.46%
